Only a selection was taken, and hits are over-represented in it overall.
GluA2 TARP mod = GluA2-stargazin AMPA receptor complex modulation; O88602+P19491; HEK293 GluA2+stargazin, membrane potential dye (FDSS), glutamate EC50; hits were called plate by plate, in both directions; calls only at 30 µM; 3.5% of 40,000 active; AID 1259245;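 active = any of four per-well response measures lying three or more SD from its plate-wide compound average, in either direction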
GIRK2 act = GIRK2 channel activators by thallium flux | HEK293 GIRK2/NPY4 cells, thallium flux fluorescence | activation (% efficacy), % for hits at 37.5 µM | 34,000 tested, under 10 active | AID 1259324;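 active = primary screen hit, no activity in plain HEK293 cells, and in GIRK2-only cells above 5% efficacy rising with concentration; inactive = the rest, including fluorescent compounds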;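 note: efficacy is normalized control-subtracted fluorescence 15 s after thallium addition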
Active calls of the source: *; i = inactive; x = not tested or not shown; + = active, no number; ! = not confirmed by another sample.

SMILES | GluA2 TARP mod | GIRK2 act
CCOCCn1c(=O)c2c(nc3n2CC(C)CN3c2ccc(Br)cc2)n(C)c1=O (stereo not given) | i | x
CSc1nn(CC(=O)Nc2c(C)cccc2C)c(N)c1S(C)(=O)=O | + | i
CCOC(=O)c1c(NC(=O)c2ccnn2C)sc2c1CCCC2 | x | i
CSc1nn(CC(=O)Nc2ccc(Cl)cc2)c(N)c1S(=O)(=O)c1ccccc1 | + | x
O=C(NCCOc1ccc2nnc(-c3ccccc3)n2n1)c1cc2ccccc2oc1=O | i | i
COc1ccc(Br)cc1S(=O)(=O)N1CCCCCC1 | + | x
Cc1cccc(NC(=O)CC2SC(=O)N(CC(=O)c3ccccc3)C2=O)c1 (stereo not given) | +! | i
CNC(=O)c1nsc(C(=O)NCc2ccc(OC)cc2)c1N | i | i
O=S(=O)(c1cccs1)N1CCN(Cc2nnnn2-c2ccc(F)cc2)CC1 | + | i
COc1cc(-c2noc(-c3nnn(-c4ccccc4Br)c3C)n2)cc(OC)c1OC | i | x
CCS(=O)(=O)N1CCCc2ccc(NS(=O)(=O)c3cccc(C)c3)cc21 | i | x
O=C(/C=C/c1ccccc1)Nc1ccc2c(c1)N(C(=O)c1ccccc1)CCC2 | + | i
CCc1ccc(S(=O)(=O)c2nnn(-c3ccc(Br)cc3)c2N)cc1 | i | x
CCc1ccc(OCCS(=O)(=O)Nc2ccc(OCCNC(C)=O)cc2)cc1 | i | i
O=C(Cn1nc(C(=O)N2CCOCC2)cc1C1CC1)NCCCN1CCCC1=O | i | i
COc1ccc(S(=O)(=O)Nc2nc(C(=O)Nc3ccc(C(C)C)cc3)cs2)cc1 | + | i
Cc1cc(-c2nnc(NC(=O)c3ccc(S(=O)(=O)N4CCCCC4)cc3)o2)nn1C | + | i
O=C(NCC1CCN(c2ccccn2)CC1)Nc1ccccc1 | i | i
Cn1c(=O)c2c(nc(N3CCN(Cc4ccccc4)CC3)n2CC(O)COc2ccc(Cl)cc2)n(C)c1=O (stereo not given) | + | x
Cc1cccn2c(=O)c(C(=O)NCCCN3CCOCC3)c(O)nc12 | + | i
O=S(=O)(NCC(O)(c1ccco1)C1CC1)c1cccc(C(F)(F)F)c1 (stereo not given) | + | i
Cc1cc(NS(=O)(=O)c2cccc(Cl)c2)n(C2CCS(=O)(=O)C2)n1 (stereo not given) | i | i
Cc1ccc(-c2c(C)nn3c(NCCN4CCOCC4)cc(C)nc23)cc1 | i | i
CCOC(=O)C1=C(C)N=c2s/c(=C/c3cn(CC)nc3C)c(=O)n2C1c1ccc(O)cc1 (stereo not given) | i | i
CSCCC(C)(O)CNS(=O)(=O)c1ccc(Cl)s1 (stereo not given) | + | i
SMILES | GluA2 TARP mod | GIRK2 act
Cc1c(C)n2c3c(=O)n(CCN4CCCCC4)c(=O)n(C)c3nc2n1C1CCCC1 | i | i
COC(=O)c1sccc1S(=O)(=O)N(CC(=O)Nc1ccc(OC)cc1)c1ccccc1 | i | i
COc1ccc(Cl)cc1S(=O)(=O)N1CCN(CC(=O)Nc2cccc(C(F)(F)F)c2)CC1 | i | x
O=C(CC1CCCC1)Nc1cc(-c2ccco2)nn1-c1nc2c(c(=O)[nH]1)CCC2 | i | i
C=CCn1c(=NC(=O)Cc2ccc(S(C)(=O)=O)cc2)sc2c(OC)ccc(OC)c21 | i | x
CCOCC(=O)NCC1CCN(C(=O)Nc2ccc(F)cc2)CC1 | i | i
O=C1c2ccccc2C(O)(Cc2ccccc2)N1C(c1ccccc1)c1ccccc1 (stereo not given) | + | x
CC(=O)N1N=C(c2cccs2)CC1c1cc2cc3c(cc2nc1Cl)OCCO3 (stereo not given) | i | x
COc1cc(-c2noc(-c3nnn(-c4cccc(Cl)c4C)c3C)n2)cc(OC)c1OC | i | x
CCOc1cc(C)ccc1S(=O)(=O)N1CCCCC1 | i | x
O=[N+]([O-])c1ccc(O)c(/C=C/c2ccc3cccc(O)c3n2)c1 | i | x
COc1ccc(-c2nc(SC(CC(=O)NCCc3ccccc3)c3ccc(OC)cc3)n[nH]2)cc1 (stereo not given) | + | x
Cc1cc(C)c(S(=O)(=O)N(C)c2c(C)cccc2C)cc1N(C)S(=O)(=O)c1ccccc1 | i | x
CCOC(=O)c1csc(NC(=O)Cc2ccc(S(=O)(=O)CC)cc2)n1 | i | x
COc1ccc(S(=O)(=O)Nc2ccccc2C(=O)Nc2ccc([N+](=O)[O-])cc2OC)cc1 | + | i
OC(COc1ccc2cc(Br)ccc2c1)CN1CCN(c2ccccn2)CC1 (stereo not given) | + | x
Cc1onc(-c2ccccc2Cl)c1C(=O)N1CCN(Cc2nnnn2-c2ccc(F)c(F)c2)CC1 | + | i
O=C(Nc1c2c(nn1-c1ccccc1)CS(=O)(=O)C2)C(=O)N1CCCCC1 | i | i
O=C(CCn1c(=O)sc2ccccc21)NCCCN1CCOCC1 | i | i
COc1cc(NS(=O)(=O)c2ccc(F)cc2)ccc1N1CCCCC1=O | i | i
Cc1ccc(OCC(=O)Nc2ccc3c(c2)N(CCC(C)C)C(=O)C(C)(C)CO3)cc1 | + | x
Cc1c(Cl)ccc2sc(N(CCN3CCOCC3)C(=O)C3CCCCC3)nc12 | i | x
Cc1cc([N+](=O)[O-])ccc1NC(=O)c1ccc(=O)n(Cc2cccc([N+](=O)[O-])c2)c1 | + | i
O=C(CCc1csc(NC(=O)c2ccc[nH]c2=O)n1)NCc1ccc2c(c1)OCO2 | i | i
COc1cccc(COc2coc(C(=O)Nc3nc4ccc(Cl)cc4s3)cc2=O)c1 | i | i
SMILES | GluA2 TARP mod | GIRK2 act
COC(=O)C12CC3CC(CC(NC(=O)Cn4cnc5ccccc54)(C3)C1)C2 | i | x
CCOc1ccc(N2CC(C)Cn3c2nc2c3c(=O)n(Cc3ccccc3)c(=O)n2C)cc1 (stereo not given) | i | x
CCOc1cc(C)c(S(=O)(=O)N2CCC(C(N)=O)CC2)cc1C | i | x
COc1ccc(OC)c(-c2ccc(=O)n(CC(=O)N3CCCCCC3)n2)c1 | i | i
COc1ccc(NC(=O)C(C)Sc2nnnn2-c2ccc(OC)cc2)cc1 (stereo not given) | i | x
CCOc1ccc(-n2nnnc2SC(C)C(=O)Nc2ccccc2F)cc1 (stereo not given) | + | x
CC(C)CCNC(=O)C(=O)NC1CC1 | i | x
COc1ccc(S(=O)(=O)N2CCN(c3ccc(Nc4cccc(C)n4)nn3)CC2)cc1Cl | + | i
Cc1cccc(Nc2ccc(N3CCN(C(=O)Cc4cccs4)CC3)nn2)n1 | + | i
COc1ccccc1Nc1cc(Cl)nc(N)n1 | i | i
Cc1ccc(N2CCCS2(=O)=O)cc1NC(=O)c1ccc(F)c(F)c1 | i | i
O=C(NCCN1CCOCC1)c1ccc(Cl)c(S(=O)(=O)N2CCCCC2)c1 | i | x
O=C(c1csc(Nc2ccc(OC(F)F)cc2)n1)N1CCCC1 | + | i
COc1ccccc1NC(=O)N1CCC(CNC(=O)C(=O)NC(C)c2ccccc2)CC1 (stereo not given) | i | i
COc1ccc(S(=O)(=O)CC(=O)Nc2nc3ccc([N+](=O)[O-])cc3s2)cc1 | i | i
CCOC(=O)c1ccccc1NC(=O)CSc1nc2ccsc2c(=O)n1CC(C)C | i | i
COc1ccc(C(=O)/C=C/c2ccccc2Cl)c(OC)c1 | i | x
